Experimental data published in PubChem BioAssay AID687001 (Broad Institute, 2013).
Entries with a potency or affinity are not part of this list.

These molecules were tested against Protein S100-A4 (Homo sapiens) (UniProt P26447) (assay: human S100A4 peptide interaction inhibition curves – biochemical, fluorescence polarization, cherry-picked hits, dose response (AID 687001;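 further: 0% = DMSO neutral control wells and -100% = TFP positive control wells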)). Conditions: FP, S100A4/TAMRA-myosin IIA peptide binding; series mostly up to 11 µM; activity change, negative = inhibition: at the top concentration;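 active means signal-lowering compounds whose fitted half-maximal concentration is at or below twice the top tested dose in every run; inconclusive means runs disagree, flat 30 to 70% inhibition, or poor curve fit; inactive means the rest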.
Sequence of Protein S100-A4 (Homo sapiens) (P26447 whole entry, looked up): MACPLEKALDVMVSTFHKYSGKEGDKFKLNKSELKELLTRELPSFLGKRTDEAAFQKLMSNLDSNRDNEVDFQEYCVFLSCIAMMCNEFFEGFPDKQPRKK

Activity change, negative = inhibition, inactive:
C=CCNC(=O)/C(C#N)=C/c1c(N(Cc2ccccc2)Cc2ccccc2)nc2ccccn2c1=O 5.76%, CCC(=O)N[C@@H]1CC[C@H](CCNC(=O)Nc2ccc(C(F)(F)F)cc2)O[C@H]1CO -0.182%, Cc1noc(C)c1S(=O)(=O)N(C)C[C@@H]1OCCCC[C@H](C)Oc2ccc(NC(=O)C3CCCCC3)cc2C(=O)N([C@H](C)CO)C[C@H]1C 26.9%, O=C(NCC[C@H]1CC[C@@H](NS(=O)(=O)c2ccccc2F)[C@H](CO)O1)c1ccc(F)cc1 7.18%, COc1cc(NS(=O)(=O)c2ccc(NC(=O)c3ccc([N+](=O)[O-])cc3)cc2)ncn1 24.8%, COCC(=O)N1C[C@H]2[C@@H](c3ccccc31)[C@@H](CO)N2C(=O)Nc1ccccc1F 3.09%, CN(C)CC(=O)N[C@H]1CC[C@@H](CC(=O)NCc2ccc(Cl)cc2)O[C@@H]1CO -2.55%, O=C(NCCNC(=O)c1cccc(O)c1)c1cccc(O)c1 -2.43%, CC(C)n1c(CNC(=O)c2ccccc2F)nnc1SCC(=O)c1ccc(F)cc1 28%, CO[C@H]1CN(C)C(=O)c2cc(NC(=O)C3CC3)ccc2OC[C@H](C)N(C(=O)CN(C)C)C[C@H]1C -1.28%, Cc1cc(C(=O)N/N=C/c2ccccn2)c2ccccc2n1 -6.09%, CCN(CC(=O)NCc1ccc(F)cc1)C(=O)/C=C/c1ccc(OC)c(S(=O)(=O)NC(C)C)c1 -0.904%, O=S(=O)(c1ccc(F)cc1)N1C[C@H]2[C@@H](c3ccccc31)[C@H](CO)N2Cc1ccccc1Cl 19.3%, COc1cccc(NC(=O)N(C)C[C@H]2Oc3cc(C#CC4(O)CCCC4)ccc3S(=O)(=O)N([C@H](C)CO)C[C@H]2C)c1 -1.32%, CCN(C[C@H]1[C@H](c2ccccc2)[C@H](CO)N1C(C)=O)C(=O)c1ccccn1 3.97%, CN(C)C(=O)c1ccc(-c2ccc([C@@H]3[C@@H](CO)N4CCCCN(CC5CC5)C[C@@H]34)cc2)cc1 6.58%, Cc1cccc(NC(=O)CNC(=O)c2ccccc2Cl)n1 5.06%, CCCCCCCCNC(CO)(CO)CO -3.47%, C[C@@H]1CN([C@H](C)CO)C(=O)c2cccc(NC(=O)c3ccncc3)c2O[C@@H]1CN(C)C -1.43% [at 10 µM], COC(=O)c1cccc(NC(=O)c2ccc3c(c2)C(=O)N(Cc2cccnc2)C3=O)c1 -2.91%, O=C(O)c1ccc2c(c1)C(=O)N(c1cccc3ccccc13)C2=O -4.76%, C[C@@H]1CN([C@@H](C)CO)C(=O)c2cccc(NC(=O)C3CC3)c2O[C@@H]1CN(C)S(C)(=O)=O 0.87%, CCc1ccc(CNC(=O)C2CCN(S(=O)(=O)N3CCC(C)CC3)CC2)cc1 2.94%, C[C@@H]1CN([C@@H](C)CO)C(=O)c2cccc(N(C)C)c2O[C@@H]1CN(C)C(=O)Nc1cccc2ccccc12 0.748%, O=C1CC(C(=O)N2CCN(c3ccccn3)CC2)CN1Cc1ccccc1Cl (stereo not given) -1.18%
